# From PubChem BioAssay (NCI)
# About 83,000 compounds went through this panel and 20% of them were active in at least one assay; those are over-represented in the sample as a whole.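 Activity criterion: percent growth below 10, measured after cells in 96-well plates were exposed to a single compound concentration for 48 hours.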 Unmarked numbers belong to inactive results. Active and inactive are the calls of the source.
# Experiments:
# Test in all cases: NCI-60 one-dose screen, 48 h (100 = growth as untreated, 0 = no growth, -100 = all killed)
# Conditions in all cases: 10 µM unless noted
# [1] = system: DU-145 prostate
# [2] = system: K-562 leukemia
# [3] = system: MALME-3M melanoma
# [4] = system: MDA-MB-231 breast
# [5] = system: RXF 393 renal
# [6] = system: SF-268 CNS
# [7] = system: SF-295 CNS
# [8] = system: SF-539 CNS
# [9] = system: UACC-257 melanoma
# [10] = system: M14 melanoma
Compound,growth [1],growth [2],growth [3],growth [4],growth [5],growth [6],growth [7],growth [8],growth [9],growth [10]
O=C1C(=O)c2c(nc3ccc(Br)cn23)-c2ccccc21,-100% (active),-59.8% (active),-97.9% (active),-20.1% (active),-94.1% (active),-71.7% (active),-100% (active),-99.1% (active),-99% (active),-92.9% (active)
COc1cccc(C(=O)OCCn2nc3c4c(cccc42)C(=O)c2ccccc2-3)c1O,54.7%,13.7%,62.6%,62.2%,53%,55.8%,17.1%,9.58% (active),79.4%,36.2%
Cc1ccc(SC2c3ccc(C)cc3Oc3nc(N)c(C#N)c(N)c32)cc1 (stereo not given),92.6%,4.29% (active),31.9%,69.9%,53.9%,82.8%,103%,90.5%,94.6%,94.9%
O=C1c2ccccc2C(=O)c2c1oc1c2c(=O)[nH]c2ccccc21,82%,55.2%,124%,10.3%,97.2%,91%,92.7%,90.3%,112%,73.4%
C#Cc1cccc(Nc2ncnc3ccc(NC(=O)c4ccccc4)cc23)c1,50.9%,63.6%,104%,95.6%,58.5%,74.7%,89.7%,90.5%,99.6%,90.6%
S=c1ssnc1-c1cc2ccccc2o1,97.5%,55.7%,79.8%,91.2%,85.6%,78.8%,75.1%,102%,94.5%,52.4%
CCCCC(=O)Nc1c(C(=O)Nc2ccccc2)sc2nc3c(cc12)C(OC(=O)CCCC)CCC3 (stereo not given),87.9%,85.3%,105%,87.9%,95.2%,85.7%,101%,94.7%,110%,97.5%
CN(C)C1=NCCN1,108%,95.6%,97.2%,105%,108%,104%,101%,104%,103%,95.7%
Clc1ccc2c(NCCCNC3CCCCC3)ccnc2c1,101%,70.3%,116%,94.1%,82.6%,103%,55.1%,101%,107%,89.8%
Cc1cccc(C)c1Nc1nnc(-c2ccc(F)cc2)o1,99.9%,118%,96.5%,104%,98.5%,96.2%,102%,99.7%,116%,96.8%
NS(=O)(=O)c1ccc(-n2nc(-c3ccccc3)ccc2=O)cc1,109%,89.3%,82.5%,108%,125%,106%,260%,95.3%,111%,118%
CN(C)CSc1nc2ccccc2s1,105%,119%,86.7%,91.7%,106%,101%,92.8%,94.2%,113%,88.8%
O=C(Nc1cc(=O)[nH]c(=O)[nH]1)C(Cl)Cl,113%,99.2%,96.7%,102%,106%,99.9%,105%,106%,96.5%,106%
Cc1cnc(SCc2ccc(Cl)cc2)[nH]c1=S,100%,92.9%,95.8%,101%,132%,95.3%,95.5%,101%,102%,102%
c1ccc2nc(N3CCOCC3)c(N3CCCCC3)nc2c1,111%,90.5%,92.1%,97%,98%,95.2%,97.2%,99%,103%,105%
COc1ccc(NC(=O)Nc2ccc(Nc3nc(C)cc(Nc4ccc(C)cc4)n3)cc2)cc1,-95.8% (active),-60.9% (active),-78.7% (active),-75.8% (active),-80.7% (active),-67.9% (active),-66% (active),-89.5% (active),-87.8% (active),-82.9% (active)
Nc1c(C(=O)Nc2cccc3ccccc23)sc2nc3c(cc12)COCC3,58.7%,17.5%,60.8%,53.3%,41.4%,56.5%,28.9%,30%,54.5%,35.7%
COc1ccc(C(C)c2cc(OC)c(OC)c(OC)c2)cc1 (stereo not given),9.97% (active),7.1% (active),67.5%,30.5%,24.7%,37.5%,15.6%,-7.56% (active),53%,7.54% (active)
CCCCn1c(=O)c(/C=C/C(=O)/C=C/c2cc3ccccc3n(CCCC)c2=O)cc2ccccc21,-7.95% (active),3.37% (active),8.02% (active),-18.8% (active),-89.9% (active),7.91% (active),3.65% (active),-7.12% (active),-24% (active),-29.9% (active)
CC1CCCN(CCCCCOc2ccc3oc4ccc(Cl)cc4c(=O)c3c2)C1 (stereo not given),84.7%,16.8%,52%,62.3%,72%,81.2%,83.1%,66.6%,-17.9% (active),-17.5% (active)
COc1ccc(/C=C/C(=O)c2ccc(NC(=O)CSc3nnc(-c4ccc(OC)c(OC)c4)n3-c3ccccc3)cc2)cc1,40.8%,8.42% (active),-75% (active),1.36% (active),94.4%,80.6%,91.4%,87.5%,90%,36.2%
CC1=C(CCCOC(=O)NCCCl)C2=C(C)C3(CC3)[C@@](C)(O)C(=O)C2=C1,12.4%,85.9%,34.6%,44.8%,-69.2% (active),14.1%,1.44% (active),42.6%,48.5%,17.9%
CCOC(=O)C1CCN(S(=O)(=O)/N=C2/NC(=O)NC2=C(Cl)Cl)CC1,25.7%,-15.7% (active),-60% (active),9.62% (active),83.8%,11.2%,17.4%,-4.27% (active),19.9%,-22.4% (active)
C=C(C)[C@@H]1CCC=C2CC[C@]3(C)[C@H](CC[C@@H]4[C@@]5(C)CCCNC(C)(C)[C@@H]5CC[C@]43C)[C@H]21,18.6%,-0.754% (active),38%,-6.11% (active),47.6%,93.1%,72.5%,84.8%,83%,34.6%
CN(C)CCCn1c2c(c3cc(-c4cccc(S(N)(=O)=O)c4)ccc3c1=O)C(=O)c1ccccc1-2,67.9%,33.1%,67.1%,94.4%,85.1%,51.6%,50.6%,80.9%,97.4%,62.7%
OCCNc1nc(NCCO)nc(Nc2ccc(C3=NN(c4cc(Cl)cc(Cl)c4)C(c4ccc(Cl)cc4)C3)cc2)n1 (stereo not given),0.477% (active),4.31% (active),-43.7% (active),7.31% (active),-57.8% (active),19.1%,-68.3% (active),-45.2% (active),48.4%,1.11% (active)
Cn1c2ccccc2c2c(OC(=O)c3ccccc3)c3c(nc21)-c1ccccc1C3,104%,104%,104%,85.6%,109%,96.4%,100%,102%,95.7%,93.8%
